# Experimental data reported in paper PMC7862700, “An all-to-all approach to the identification of sequence-specific readers for epigenetic DNA modifications on cytosine”.
# Assays:
# Assay in all cases: DAPPL (digital affinity profiling via proximity ligation, sequencing); 10 mM Tris-HCl pH 7.5, 50 mM NaCl, 1 mM DTT, 4% glycerol, room temperature, 30 min; GST-TFs on glutathione beads, 16-mer random dsDNA library, 0.1% formaldehyde crosslink after washing; high values mean tight binding
# FLI1 = molecular target: T1, FLI1 (Homo sapiens, UniProt Q01543 1-452); settings: protein: recombinant; tags: N-terminal GST; dsDNA, one strand shown
# T1 sequence: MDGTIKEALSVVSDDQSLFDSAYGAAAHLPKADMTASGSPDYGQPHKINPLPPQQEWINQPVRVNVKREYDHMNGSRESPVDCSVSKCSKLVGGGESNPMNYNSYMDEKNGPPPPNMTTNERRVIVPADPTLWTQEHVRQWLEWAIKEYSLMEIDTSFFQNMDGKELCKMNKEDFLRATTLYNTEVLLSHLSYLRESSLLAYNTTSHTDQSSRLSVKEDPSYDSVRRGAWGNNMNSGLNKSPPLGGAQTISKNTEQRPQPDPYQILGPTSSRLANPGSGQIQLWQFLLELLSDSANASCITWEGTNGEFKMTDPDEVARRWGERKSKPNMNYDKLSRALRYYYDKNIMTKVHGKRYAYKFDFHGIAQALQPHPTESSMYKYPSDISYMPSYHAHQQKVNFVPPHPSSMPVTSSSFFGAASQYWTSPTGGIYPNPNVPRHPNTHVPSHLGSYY
# Outline: (§1)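 A tag-only sample was pooled with DNA-barcoded human transcription factors that had been expressed in yeast as GST fusions and captured on glutathione beads. The pools were incubated for 30 min at room temperature with 200 nmole of a random double-stranded 16-mer DNA library in Tris/NaCl/DTT/glycerol buffer, then washed, crosslinked with 0.1% formaldehyde, proximity-ligated (BsaI/T4 ligase, 1 h, 37 °C), PCR-amplified and sequenced on an Illumina NextSeq500. Binding signal is each hexamer's read frequency for a factor divided by its frequency for the tag-only sample.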
# ELK1 = molecular target: T2, ELK1 (Homo sapiens, UniProt P19419 1-428); settings: protein: recombinant; tags: N-terminal GST; dsDNA, one strand shown
# T2 sequence: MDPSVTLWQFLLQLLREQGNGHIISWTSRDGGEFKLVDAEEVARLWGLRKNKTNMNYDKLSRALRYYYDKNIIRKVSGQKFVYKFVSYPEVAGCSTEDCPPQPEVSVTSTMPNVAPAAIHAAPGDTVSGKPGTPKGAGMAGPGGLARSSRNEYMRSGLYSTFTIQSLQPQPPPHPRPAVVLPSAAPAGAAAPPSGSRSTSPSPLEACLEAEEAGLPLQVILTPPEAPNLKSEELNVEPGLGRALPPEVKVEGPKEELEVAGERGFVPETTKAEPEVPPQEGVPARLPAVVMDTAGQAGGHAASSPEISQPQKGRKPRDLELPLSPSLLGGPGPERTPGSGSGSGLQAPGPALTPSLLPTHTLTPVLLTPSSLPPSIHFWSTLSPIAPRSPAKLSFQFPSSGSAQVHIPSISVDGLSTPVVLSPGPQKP
# Outline: as §1
# GABPA = molecular target: T3, GABPA (Homo sapiens, UniProt Q06546 1-454); settings: protein: recombinant; tags: N-terminal GST; dsDNA, one strand shown
# T3 sequence: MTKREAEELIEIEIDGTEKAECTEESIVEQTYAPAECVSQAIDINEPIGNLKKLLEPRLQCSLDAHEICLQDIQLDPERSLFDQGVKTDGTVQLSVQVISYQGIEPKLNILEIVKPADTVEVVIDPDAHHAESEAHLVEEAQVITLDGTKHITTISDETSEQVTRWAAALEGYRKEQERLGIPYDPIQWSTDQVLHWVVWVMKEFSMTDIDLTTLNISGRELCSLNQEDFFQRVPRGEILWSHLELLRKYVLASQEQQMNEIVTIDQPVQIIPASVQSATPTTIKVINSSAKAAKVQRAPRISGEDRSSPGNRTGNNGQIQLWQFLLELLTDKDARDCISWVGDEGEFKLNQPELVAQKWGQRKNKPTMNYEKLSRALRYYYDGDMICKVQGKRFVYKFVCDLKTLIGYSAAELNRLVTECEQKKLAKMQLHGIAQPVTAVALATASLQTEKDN
# Outline: as §1
# ERG = molecular target: T4, ERG (Homo sapiens, UniProt P11308 1-479); settings: protein: recombinant; tags: N-terminal GST; dsDNA, one strand shown
# T4 sequence: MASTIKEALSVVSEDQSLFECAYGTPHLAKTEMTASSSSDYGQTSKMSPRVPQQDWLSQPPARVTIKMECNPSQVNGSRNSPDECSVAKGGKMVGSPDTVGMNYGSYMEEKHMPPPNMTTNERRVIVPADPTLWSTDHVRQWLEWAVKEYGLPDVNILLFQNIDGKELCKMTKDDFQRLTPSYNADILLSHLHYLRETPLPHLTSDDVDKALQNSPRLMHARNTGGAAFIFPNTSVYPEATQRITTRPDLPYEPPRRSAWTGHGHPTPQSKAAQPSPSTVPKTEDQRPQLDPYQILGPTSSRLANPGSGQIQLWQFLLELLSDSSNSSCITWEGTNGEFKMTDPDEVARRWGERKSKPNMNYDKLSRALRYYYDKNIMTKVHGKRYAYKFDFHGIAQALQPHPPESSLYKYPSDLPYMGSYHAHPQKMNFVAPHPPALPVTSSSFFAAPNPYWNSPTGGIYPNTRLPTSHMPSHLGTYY
# Outline: as §1
# ELF1 = ELF1 (Homo sapiens, UniProt P32519 1-619); settings: protein: recombinant; tags: N-terminal GST; dsDNA, one strand shown
# Outline: as §1
# EHF = molecular target: T5, EHF (Homo sapiens, UniProt Q9NZC4 1-300); settings: protein: recombinant; tags: N-terminal GST; dsDNA, one strand shown
# T5 sequence: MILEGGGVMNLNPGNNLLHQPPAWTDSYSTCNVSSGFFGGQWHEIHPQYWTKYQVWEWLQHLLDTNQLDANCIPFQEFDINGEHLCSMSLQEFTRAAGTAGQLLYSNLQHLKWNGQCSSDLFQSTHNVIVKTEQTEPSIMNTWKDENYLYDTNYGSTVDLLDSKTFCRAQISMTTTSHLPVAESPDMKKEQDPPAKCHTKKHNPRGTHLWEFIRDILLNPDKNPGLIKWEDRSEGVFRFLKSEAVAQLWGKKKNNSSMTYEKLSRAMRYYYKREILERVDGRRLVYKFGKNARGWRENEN
# Outline: as §1
# SPI1 = SPI1 (Homo sapiens, UniProt P17947 1-270); settings: protein: recombinant; tags: N-terminal GST; dsDNA, one strand shown
# Outline: as §1
# SPIB = SPIB (Homo sapiens, UniProt Q01892 1-262); settings: protein: recombinant; tags: N-terminal GST; dsDNA, one strand shown
# Outline: as §1
# ELK3 = molecular target: T6, ELK3 (Homo sapiens, UniProt P41970 1-407); settings: protein: recombinant; tags: N-terminal GST; dsDNA, one strand shown
# T6 sequence: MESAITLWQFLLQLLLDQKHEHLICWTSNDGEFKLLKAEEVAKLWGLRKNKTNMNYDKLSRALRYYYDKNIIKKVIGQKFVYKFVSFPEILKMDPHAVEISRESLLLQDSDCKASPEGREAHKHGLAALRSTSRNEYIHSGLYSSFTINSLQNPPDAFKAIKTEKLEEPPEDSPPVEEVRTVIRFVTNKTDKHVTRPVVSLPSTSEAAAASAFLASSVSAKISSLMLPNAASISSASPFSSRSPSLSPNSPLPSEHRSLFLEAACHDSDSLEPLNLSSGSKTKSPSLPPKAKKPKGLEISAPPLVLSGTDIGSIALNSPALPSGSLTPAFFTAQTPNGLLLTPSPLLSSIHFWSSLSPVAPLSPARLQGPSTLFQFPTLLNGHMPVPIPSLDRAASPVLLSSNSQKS
# Outline: as §1
# FEV = molecular target: T7, FEV (Homo sapiens, UniProt Q99581 1-238); settings: protein: recombinant; tags: N-terminal GST; dsDNA, one strand shown
# T7 sequence: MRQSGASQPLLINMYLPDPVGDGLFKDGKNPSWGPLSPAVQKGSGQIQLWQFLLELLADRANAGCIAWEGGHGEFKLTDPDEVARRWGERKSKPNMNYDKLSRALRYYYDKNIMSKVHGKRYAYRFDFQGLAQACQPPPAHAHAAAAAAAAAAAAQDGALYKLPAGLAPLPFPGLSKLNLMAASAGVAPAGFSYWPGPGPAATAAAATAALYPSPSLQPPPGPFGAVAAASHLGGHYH
# Outline: as §1
# ETV5 = ETV5 (Homo sapiens, UniProt P41161 1-510); settings: protein: recombinant; tags: N-terminal GST; dsDNA, one strand shown
# Outline: as §1
# HSF1 = HSF1 (Homo sapiens, UniProt Q00613 1-529); settings: protein: recombinant; tags: N-terminal GST; chain copies: 3; dsDNA, one strand shown
# Outline: as §1
# SPIC = molecular target: T8, SPIC (Homo sapiens, UniProt Q8N5J4 1-248); settings: protein: recombinant; tags: N-terminal GST; dsDNA, one strand shown
# T8 sequence: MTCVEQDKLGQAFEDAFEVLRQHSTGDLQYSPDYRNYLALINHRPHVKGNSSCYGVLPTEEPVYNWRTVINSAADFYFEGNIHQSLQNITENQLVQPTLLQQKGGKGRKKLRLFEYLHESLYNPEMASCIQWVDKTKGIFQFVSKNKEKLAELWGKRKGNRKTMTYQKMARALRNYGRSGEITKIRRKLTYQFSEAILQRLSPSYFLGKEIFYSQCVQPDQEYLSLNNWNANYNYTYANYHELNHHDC
# Outline: as §1
# ELF4 = ELF4 (Homo sapiens, UniProt Q99607 1-663); settings: protein: recombinant; tags: N-terminal GST; dsDNA, one strand shown
# Outline: as §1
# ELK4 = molecular target: T9, ELK4 (Homo sapiens, UniProt P28324-2 1-405); settings: protein: recombinant; tags: N-terminal GST; dsDNA, one strand shown
# T9 sequence: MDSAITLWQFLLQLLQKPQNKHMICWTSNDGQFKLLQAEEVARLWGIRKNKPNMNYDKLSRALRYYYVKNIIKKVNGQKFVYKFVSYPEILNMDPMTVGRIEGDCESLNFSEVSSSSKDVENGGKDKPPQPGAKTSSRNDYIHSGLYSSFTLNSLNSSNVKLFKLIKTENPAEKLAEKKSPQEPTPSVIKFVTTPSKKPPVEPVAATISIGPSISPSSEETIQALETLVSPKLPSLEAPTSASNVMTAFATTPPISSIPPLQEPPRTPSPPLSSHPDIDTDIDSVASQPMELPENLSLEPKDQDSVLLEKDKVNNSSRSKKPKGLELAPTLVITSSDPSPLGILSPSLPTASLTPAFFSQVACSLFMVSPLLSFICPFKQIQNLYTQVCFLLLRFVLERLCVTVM
# Outline: as §1
# ETV2 = molecular target: T10, ETV2 (Homo sapiens, UniProt O00321 1-342); settings: protein: recombinant; tags: N-terminal GST; dsDNA, one strand shown
# T10 sequence: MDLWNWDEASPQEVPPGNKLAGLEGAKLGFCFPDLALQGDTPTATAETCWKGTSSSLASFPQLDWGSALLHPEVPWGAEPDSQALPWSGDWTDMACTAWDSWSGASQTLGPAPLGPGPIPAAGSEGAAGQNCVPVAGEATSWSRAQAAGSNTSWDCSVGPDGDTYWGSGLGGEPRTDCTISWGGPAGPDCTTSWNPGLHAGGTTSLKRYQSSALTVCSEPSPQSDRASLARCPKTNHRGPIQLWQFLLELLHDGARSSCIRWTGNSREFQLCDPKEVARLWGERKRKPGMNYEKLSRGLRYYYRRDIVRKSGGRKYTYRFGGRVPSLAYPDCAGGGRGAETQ
# Outline: as §1
# ELF3 = molecular target: T11, ELF3 (Homo sapiens, UniProt P78545 1-371); settings: protein: recombinant; tags: N-terminal GST; dsDNA, one strand shown
# T11 sequence: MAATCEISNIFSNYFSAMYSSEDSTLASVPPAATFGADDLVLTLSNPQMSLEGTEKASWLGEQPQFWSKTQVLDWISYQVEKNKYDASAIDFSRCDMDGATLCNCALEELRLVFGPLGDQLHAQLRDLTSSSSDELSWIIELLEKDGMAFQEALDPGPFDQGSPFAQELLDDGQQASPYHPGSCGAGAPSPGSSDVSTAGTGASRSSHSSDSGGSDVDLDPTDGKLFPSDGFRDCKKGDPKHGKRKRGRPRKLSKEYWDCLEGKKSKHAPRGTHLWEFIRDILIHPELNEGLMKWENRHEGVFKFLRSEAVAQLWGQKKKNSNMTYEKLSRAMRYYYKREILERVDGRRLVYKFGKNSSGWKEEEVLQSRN
# Outline: as §1
# ETV1 = ETV1 (Homo sapiens, UniProt P50549 1-477); settings: protein: recombinant; tags: N-terminal GST; dsDNA, one strand shown
# Outline: as §1
# HSF1, sequence (Q00613 whole entry): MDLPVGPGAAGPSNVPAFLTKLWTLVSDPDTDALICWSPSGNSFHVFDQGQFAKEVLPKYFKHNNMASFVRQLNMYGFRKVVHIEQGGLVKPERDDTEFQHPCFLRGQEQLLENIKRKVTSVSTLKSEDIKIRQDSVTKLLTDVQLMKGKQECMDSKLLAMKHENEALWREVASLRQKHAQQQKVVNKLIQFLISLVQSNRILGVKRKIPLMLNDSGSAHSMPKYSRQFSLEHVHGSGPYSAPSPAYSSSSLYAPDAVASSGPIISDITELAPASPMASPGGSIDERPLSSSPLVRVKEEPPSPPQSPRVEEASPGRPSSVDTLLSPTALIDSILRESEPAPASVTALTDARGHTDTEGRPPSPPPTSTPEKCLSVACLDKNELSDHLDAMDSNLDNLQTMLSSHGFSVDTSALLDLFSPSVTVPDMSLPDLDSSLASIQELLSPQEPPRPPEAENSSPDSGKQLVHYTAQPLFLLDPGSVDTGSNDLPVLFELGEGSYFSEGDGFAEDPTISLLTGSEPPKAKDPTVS
# ELF4, sequence (Q99607 whole entry): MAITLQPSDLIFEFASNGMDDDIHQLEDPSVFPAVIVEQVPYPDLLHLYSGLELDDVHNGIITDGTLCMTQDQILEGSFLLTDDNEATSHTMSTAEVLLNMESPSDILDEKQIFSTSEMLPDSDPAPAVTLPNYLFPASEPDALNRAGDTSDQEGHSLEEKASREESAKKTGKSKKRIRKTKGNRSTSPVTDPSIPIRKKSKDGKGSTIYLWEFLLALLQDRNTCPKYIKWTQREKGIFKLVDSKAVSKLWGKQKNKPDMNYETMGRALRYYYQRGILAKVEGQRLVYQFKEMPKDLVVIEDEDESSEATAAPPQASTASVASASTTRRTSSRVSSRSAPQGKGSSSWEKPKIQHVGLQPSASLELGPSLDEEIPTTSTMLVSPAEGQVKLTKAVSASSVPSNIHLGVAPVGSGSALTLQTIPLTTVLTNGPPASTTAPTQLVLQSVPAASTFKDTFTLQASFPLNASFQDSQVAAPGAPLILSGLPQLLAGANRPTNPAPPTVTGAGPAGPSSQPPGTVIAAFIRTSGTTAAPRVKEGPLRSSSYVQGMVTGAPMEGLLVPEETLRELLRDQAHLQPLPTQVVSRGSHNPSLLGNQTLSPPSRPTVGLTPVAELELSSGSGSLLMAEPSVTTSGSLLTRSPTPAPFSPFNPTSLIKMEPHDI
# ETV1, sequence (P50549 whole entry): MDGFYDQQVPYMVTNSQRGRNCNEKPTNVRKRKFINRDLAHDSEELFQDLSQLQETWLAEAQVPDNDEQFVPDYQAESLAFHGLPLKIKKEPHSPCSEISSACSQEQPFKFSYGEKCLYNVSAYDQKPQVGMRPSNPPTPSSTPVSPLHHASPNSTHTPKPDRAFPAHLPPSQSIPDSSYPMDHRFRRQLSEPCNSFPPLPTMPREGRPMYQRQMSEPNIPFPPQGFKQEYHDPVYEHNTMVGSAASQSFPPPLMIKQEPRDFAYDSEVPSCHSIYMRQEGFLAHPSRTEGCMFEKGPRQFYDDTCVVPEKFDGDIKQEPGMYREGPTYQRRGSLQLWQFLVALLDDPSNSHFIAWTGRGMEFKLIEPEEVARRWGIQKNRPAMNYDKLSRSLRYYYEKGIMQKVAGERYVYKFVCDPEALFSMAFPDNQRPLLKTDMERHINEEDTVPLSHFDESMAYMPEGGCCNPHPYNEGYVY
# ETV5, sequence (P41161 whole entry): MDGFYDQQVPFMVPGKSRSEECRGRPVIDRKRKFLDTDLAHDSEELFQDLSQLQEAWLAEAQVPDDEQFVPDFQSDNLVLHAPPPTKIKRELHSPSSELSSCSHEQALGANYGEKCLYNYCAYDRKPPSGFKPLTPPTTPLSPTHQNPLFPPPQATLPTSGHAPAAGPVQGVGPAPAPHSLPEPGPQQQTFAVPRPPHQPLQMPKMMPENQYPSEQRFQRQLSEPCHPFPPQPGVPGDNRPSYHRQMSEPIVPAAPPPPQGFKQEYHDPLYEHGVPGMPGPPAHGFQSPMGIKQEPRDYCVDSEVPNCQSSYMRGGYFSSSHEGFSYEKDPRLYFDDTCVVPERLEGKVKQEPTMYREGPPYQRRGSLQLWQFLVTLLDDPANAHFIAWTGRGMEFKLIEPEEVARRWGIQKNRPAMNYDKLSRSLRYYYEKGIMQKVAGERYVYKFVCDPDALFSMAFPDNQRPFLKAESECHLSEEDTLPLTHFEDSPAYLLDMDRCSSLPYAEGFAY
# ELF1, sequence (P32519 whole entry): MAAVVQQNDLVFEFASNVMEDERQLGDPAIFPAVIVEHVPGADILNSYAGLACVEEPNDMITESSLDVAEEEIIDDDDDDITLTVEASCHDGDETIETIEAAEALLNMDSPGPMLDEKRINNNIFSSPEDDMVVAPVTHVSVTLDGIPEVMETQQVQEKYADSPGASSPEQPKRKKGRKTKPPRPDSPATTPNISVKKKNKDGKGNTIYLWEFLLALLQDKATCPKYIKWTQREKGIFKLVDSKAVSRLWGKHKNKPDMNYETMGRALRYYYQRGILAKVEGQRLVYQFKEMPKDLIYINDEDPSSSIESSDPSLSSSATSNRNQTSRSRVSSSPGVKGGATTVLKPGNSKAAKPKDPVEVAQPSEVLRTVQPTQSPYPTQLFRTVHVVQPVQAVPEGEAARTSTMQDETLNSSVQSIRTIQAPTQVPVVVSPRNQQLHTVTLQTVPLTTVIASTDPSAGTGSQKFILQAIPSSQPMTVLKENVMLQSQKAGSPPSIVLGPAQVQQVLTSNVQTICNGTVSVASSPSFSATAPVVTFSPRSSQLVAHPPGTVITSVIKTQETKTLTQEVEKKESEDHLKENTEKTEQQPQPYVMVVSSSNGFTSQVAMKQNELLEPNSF
# SPIB, sequence (Q01892 whole entry): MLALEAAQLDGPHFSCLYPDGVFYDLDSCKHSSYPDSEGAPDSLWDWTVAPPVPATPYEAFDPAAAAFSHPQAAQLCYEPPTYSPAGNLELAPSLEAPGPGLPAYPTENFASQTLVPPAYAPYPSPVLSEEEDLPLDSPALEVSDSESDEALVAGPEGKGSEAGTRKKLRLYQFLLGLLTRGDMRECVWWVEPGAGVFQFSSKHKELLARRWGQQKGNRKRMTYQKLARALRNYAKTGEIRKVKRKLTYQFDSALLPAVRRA
sequence,measurement,setting,value
TGCGTA,binding signal,FLI1,"1.15 fold enrichment (6-mer frequency, TF over GST control)"
same,binding signal,ELK1,"1.15 fold enrichment (6-mer frequency, TF over GST control)"
same,binding signal,GABPA,"1.06 fold enrichment (6-mer frequency, TF over GST control)"
same,binding signal,ERG,"1.05 fold enrichment (6-mer frequency, TF over GST control)"
same,binding signal,ELF1,"1.1 fold enrichment (6-mer frequency, TF over GST control)"
same,binding signal,EHF,"1.06 fold enrichment (6-mer frequency, TF over GST control)"
same,binding signal,SPI1,"1.17 fold enrichment (6-mer frequency, TF over GST control)"
same,binding signal,SPIB,"1.22 fold enrichment (6-mer frequency, TF over GST control)"
same,binding signal,ELK3,"1.09 fold enrichment (6-mer frequency, TF over GST control)"
same,binding signal,FEV,"1.06 fold enrichment (6-mer frequency, TF over GST control)"
same,binding signal,ETV5,"1.12 fold enrichment (6-mer frequency, TF over GST control)"
same,binding signal,HSF1,"1.06 fold enrichment (6-mer frequency, TF over GST control)"
same,binding signal,SPIC,"1.11 fold enrichment (6-mer frequency, TF over GST control)"
same,binding signal,ELF4,"1.08 fold enrichment (6-mer frequency, TF over GST control)"
same,binding signal,ELK4,"1.27 fold enrichment (6-mer frequency, TF over GST control)"
same,binding signal,ETV2,"1.21 fold enrichment (6-mer frequency, TF over GST control)"
same,binding signal,ELF3,"1.01 fold enrichment (6-mer frequency, TF over GST control)"
same,binding signal,ETV1,"1.24 fold enrichment (6-mer frequency, TF over GST control)"
